The first assay concerns the target YIPF6. Nature of the assay: pooled miR-30 sensor sort-seq; sequence = guide strand. The conditions noted are these: shRNA.
With TAGGAATGGTGATTTCTCCTTC, the sensor-assay potency score (higher = more potent) amounted to 0.33. The same measure, in the same setting: the result for TCACTATCTGCAGAGTCTCTTT reads -0.696; that for TATCTGCAGAGTCTCTTTGCAG, -1.39; that for TTTTAGATCACGCATGATGGTA, -0.619. As to TTGTGAGATGGATATATCTGAA, the sensor-assay potency score (higher = more potent) was -0.839.

As for TTGAGGGTGATGGTAACTGCAC, the sensor-assay potency score (higher = more potent) was -0.917.

Sequence TCTCTTTGCAGCATTAATGCGA registered a sensor-assay potency score (higher = more potent) of -0.247.

TTTCACTATCTGCAGAGTCTCT had a sensor-assay potency score (higher = more potent) of -0.747. On the same count and under the same terms, the result for TAAACAGCTAGGGCTCTGCGGT reads -0.877. Still for that read-out and setting: in the case of TTTGAGTTGAGGGTGATGGTAA it was -0.386; in that of TTACAGGTCCTGGATCAGCCAA, -1.45; in that of TTTAGATCACGCATGATGGTAT, 0.00293.

Another assay deals with YJEFN3. The assay is described as above. The settings on record: shRNA.
For the sequence TGTCCATCTTCTCGCACTGGGT, the sensor-assay potency score (higher = more potent) is -1.09. As for TTCGTTAATGAGCTGCACCTCA, the sensor-assay potency score (higher = more potent) is -0.35. In turn, ATGGACAGCAGCTTGAGCGTGG came in with a sensor-assay potency score (higher = more potent) of 0.0409. Sequence TTGAGCGTGGCCAGCGCGCGGG displayed a sensor-assay potency score (higher = more potent) of -0.949. Take ATAGGCTTCGTTAATGAGCTGC: the sensor-assay potency score (higher = more potent) is 0.277. On to TAGCATGACCGCACAGCTCCAC, for which the sensor-assay potency score (higher = more potent) was -0.593. TTAATGAGCTGCACCTCAGTGG showed a sensor-assay potency score (higher = more potent) of 0.0127.

Sequence ATGACCGCACAGCTCCACGAGC displayed a sensor-assay potency score (higher = more potent) of -1.82. For TCCATCTTCTCGCACTGGGTGG, the sensor-assay potency score (higher = more potent) is -1.52. TCATCGGGCACGAACCTGCCGG yielded a sensor-assay potency score (higher = more potent) of -1.06. The sequence ATGTCCATCTTCTCGCACTGGG had a sensor-assay potency score (higher = more potent) of -1.01. The sequence AATCGCTGCCGGTCTCTGCGTC registered a sensor-assay potency score (higher = more potent) of -0.877.

Another assay concerns the target YPEL3. The description is as above. The conditions noted are these: shRNA.
In turn, TTGGAGATGAGGTCGTCGTGGT gave a sensor-assay potency score (higher = more potent) of 0.122. Regarding ACAATCATCCAAGTAGGCCTGA, the sensor-assay potency score (higher = more potent) was determined as 0.225. In turn, TTTGAAATCCGCACCATGGCGG came in with a sensor-assay potency score (higher = more potent) of -0.368. In the case of TTATGTACAAACGCTACAGAAC, the sensor-assay potency score (higher = more potent) is -1.18.

With TTCCCCTCTTTGTACTTCTGGC, the sensor-assay potency score (higher = more potent) was -0.928. TTGAGTTCAATGATGTACTTCC: the sensor-assay potency score (higher = more potent) came to 0.797. Take ATATACAGGAGCTAGATCCGTC: the sensor-assay potency score (higher = more potent) is 0.357. Consider TTGTACTTCTGGCTGCTCTCAA, for which the sensor-assay potency score (higher = more potent) amounted to 0.24. TATACCTCCGGTGACAATCATC returned a sensor-assay potency score (higher = more potent) of -1.49. Take TTCAATGATGTACTTCCCCTCT: the sensor-assay potency score (higher = more potent) is -0.135.

The sequence TCTTGCAGTTCTCGCAGTGGAT yielded a sensor-assay potency score (higher = more potent) of -1.02. On to TTCTCGCAGTGGATGTCGGCGA, for which the sensor-assay potency score (higher = more potent) is -0.367.

Values taken from the OligoGym collection.
Further: reference of the scale not given here.
